Source: PubChem (The Scripps Research Institute Molecular Screening Center)
OPRM1-OPRD1 inv: inverse agonists of human mu-delta opioid receptor heterodimerization. cell-based MOR-DOR heterodimer luminescence, inverse agonism. P35372+P41143. 340,000 tested, 0.21% active. inhibition, % at 9.3 µM; in the data active = inhibition above about 22%, passing the limit was not always enough
Target sequence (P35372 whole entry, looked up): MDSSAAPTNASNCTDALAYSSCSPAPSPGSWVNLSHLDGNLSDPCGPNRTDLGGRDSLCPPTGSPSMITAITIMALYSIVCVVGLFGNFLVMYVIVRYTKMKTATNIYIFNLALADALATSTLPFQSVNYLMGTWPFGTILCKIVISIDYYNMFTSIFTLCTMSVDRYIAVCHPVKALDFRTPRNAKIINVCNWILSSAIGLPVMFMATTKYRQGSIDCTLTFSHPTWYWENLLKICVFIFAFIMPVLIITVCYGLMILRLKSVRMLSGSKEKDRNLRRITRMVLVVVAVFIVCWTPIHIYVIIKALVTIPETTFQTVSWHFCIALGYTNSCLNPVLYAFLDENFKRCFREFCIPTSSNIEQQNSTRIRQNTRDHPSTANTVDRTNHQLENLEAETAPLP
Target sequence (P41143 whole entry, looked up): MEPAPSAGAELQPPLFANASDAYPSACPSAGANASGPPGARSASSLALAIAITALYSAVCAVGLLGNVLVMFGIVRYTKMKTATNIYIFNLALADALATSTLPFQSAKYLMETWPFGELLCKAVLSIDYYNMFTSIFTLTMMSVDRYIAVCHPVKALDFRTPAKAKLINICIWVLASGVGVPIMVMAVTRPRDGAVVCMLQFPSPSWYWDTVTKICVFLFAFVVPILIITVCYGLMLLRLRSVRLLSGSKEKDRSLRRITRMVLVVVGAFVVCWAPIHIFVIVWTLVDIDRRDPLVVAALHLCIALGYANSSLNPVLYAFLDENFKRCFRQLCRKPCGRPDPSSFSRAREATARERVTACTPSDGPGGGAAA
HTR5A ag ctr: counter-screen for OPRM1-OPRD1 agonists: human HTR5A agonism; activation, % at 9.3 µM; P47898; 340,000 tested, 0.61% active; HTR5A agonist assay, luminescence, cell-based; in the data active = activation mostly above about 9.5%, no sharp cut-off; inactive = mostly below about 7.6%
HTR5A inv ag: counter-screen for OPRM1-OPRD1 inverse agonists: human HTR5A inverse agonism; P47898; HTR5A cell line, luminescence; inhibition, % at 9.3 µM; 340,000 tested, 0.083% active; in the data active = inhibition mostly above about 23%, no sharp cut-off; inactive = mostly below about 18%
MOR-DOR ag: OPRM1-OPRD1 heterodimerization agonism; cells, luminescence; P35372+P41143; activation, % at 9.3 µM; 340,000 tested, 0.3% active; in the data active = activation above about 18%
A number is an active result; i = inactive. Compounds with a hit are over-represented: about 1.1% of the library has one in this group of screens.

SMILES	OPRM1-OPRD1 inv	HTR5A ag ctr	HTR5A inv ag	MOR-DOR ag
C/C(=N/NS(=O)(=O)c1ccc(C)cc1)c1ccc2c(c1)OCO2	i	i	i	i
Cc1cc(C)c2sc(N(CCCN(C)C)C(=O)c3ccc(S(=O)(=O)N4CCc5ccccc5C4)cc3)nc2c1	i	33	i	29
O=C(/C=C/c1ccccc1Cl)OCC(=O)c1ccc[nH]1	i	i	i	i
CCN(CC)CCNC(=O)c1cc2c(s1)-c1ccccc1SC2	i	12.8	i	i
CC(NC(=O)CSc1ncccc1C(=O)O)C1CC2CCC1C2 (centres undefined)	i	i	i	i
COc1cc(OC)cc(C(=O)NC(C(=O)NCCc2ccccn2)C(C)C)c1 (centres undefined)	i	i	i	i
COc1ccc(/C=N/n2cnnc2)cc1Oc1nc(Cl)ncc1F	i	11.6	i	i
Cc1ccc(C)c(N(C(=O)c2csnn2)C(C(=O)NC2CCCCC2)c2ccccn2)c1 (centres undefined)	i	i	i	i
COc1ccc(OC)c(C(=O)Nc2ccc3[nH]ccc3c2)c1	i	i	i	i
C=C(C)Cn1c(SCC)nc2ccccc2c1=O	i	12	i	i
Cc1ccc(S(=O)(=O)N2CCCCC2c2cccnc2)c(C)c1C (centres undefined)	i	13	i	i
O=C(Cn1c(=O)n(CC(=O)N2CCCCC2)c(=O)c2sccc21)NCc1ccccc1	i	i	i	i
CCCOc1ccc(C(=O)NNC(=S)NC(=O)c2cc(-c3ccc(Cl)cc3)nc3ccccc23)cc1	61	i	75	i
CC1CCN(C(=O)COC(=O)c2cc([N+](=O)[O-])ccc2N2CCOCC2)CC1	i	12	i	i
CC(Oc1ccccc1)C(=O)N(CCC1=CCCCC1)c1c(N)n(Cc2ccccc2)c(=O)[nH]c1=O (centres undefined)	i	i	i	i
CC(C)NC(=O)NC(=O)COC(=O)c1c2c(nc3ccccc13)CCC2	i	14	i	i
CCOc1ccccc1N1CCN(Cc2cn[nH]c2-c2ccc(F)cc2)CC1	i	14.3	i	i
CCn1c(SCC(=O)Nc2cc(C)on2)nc2sc3c(c2c1=O)CCCC3	i	21.1	i	25.6
CC(=O)Oc1ccc(C(c2ccc(OC(C)=O)cc2)c2ccccn2)cc1	i	33.7	i	57.9
CCc1ccc(NC(=O)C2CCN(S(=O)(=O)c3ccc4c(c3)CC(C)N4C(C)=O)CC2)cc1 (centres undefined)	i	i	i	i
C/C(O)=C(/C#N)c1nc2ccccc2[nH]1	i	i	i	i
COc1ccc(C)cc1NC(=O)CSc1nnc(-c2cc3cccc(OC)c3o2)n1N	i	13	i	i
CCN(C[C@H]1N[C@@](C)(C(=O)OC)[C@H]2C(=O)N(C)C(=O)[C@@H]12)C(=O)COC	i	i	i	i
CC(C)C(NC(=O)CCNC(=O)c1ccccc1Cl)c1nc2ccccc2[nH]1 (centres undefined)	i	i	i	i
CCC(CC)NC(=O)Nc1ccccc1C(F)(F)F	i	i	i	i
SMILES	OPRM1-OPRD1 inv	HTR5A ag ctr	HTR5A inv ag	MOR-DOR ag
O=C(CSc1nnc(-c2ccccc2)n1-c1ccc(Cl)cc1)N/N=C/c1ccccc1C(=O)O	i	11.9	i	i
CCn1c(=S)sc2c(=O)n(CC(=O)Nc3ccc(OC)c(Cl)c3)c(C)nc21	i	i	i	i
CCOc1ccc(Cn2nnc(C(=O)Nc3cc(C)cc(C)c3)c2N)cc1	i	12	i	i
COc1ccc(/C(N)=N/OC(=O)c2c(-c3ccccc3Cl)noc2C)cc1OC	i	12.2	i	i
CCCCN(Cc1ccco1)C(=O)c1cc2c(=O)[nH]c3ccc(C)cc3c2s1	i	16	i	20
COc1cc2c(cc1NC(=O)C(C)OC(=O)c1ccc(S(=O)(=O)Nc3ccccc3Cl)cc1)oc1ccccc12 (centres undefined)	i	13	i	i
COCCCN1C(=O)N(c2ccccc2)C(=O)C1CC(=O)Nc1ccc(F)cc1 (centres undefined)	i	i	i	i
Cc1cc(C)cc(NC(=O)C(=O)NCCc2c[nH]c3ccccc23)c1	i	14	i	i
Cc1ccc2oc(/N=C(\N)NC(=O)C3CC3)nc2c1	i	i	i	i
COC(=O)C1CCN(C(=O)COC(=O)c2cc([N+](=O)[O-])ccc2N2CCOCC2)CC1	i	i	i	i
CC1CC(C)CN(C(=O)Cn2ncc3c([nH]c4ccccc43)c2=O)C1 (centres undefined)	i	i	i	i
O=C(CCN1C(=O)/C(=C/c2ccccc2F)SC1=S)NCCCN1CCOCC1	i	13	i	i
O=C(CCN1C(=O)/C(=C/c2ccccc2)SC1=S)NCCCN1CCOCC1	i	i	i	i
Cc1c(C(=O)Nc2nc3ccccc3[nH]2)oc2ccccc12	i	11	i	i
O=[N+]([O-])c1ccc(/C=N/Nc2nc(NCc3ccccc3)nc(N3CCOCC3)n2)cc1	i	i	i	i
COc1ccc(C2CC(=O)C(C3NCCc4ccccc43)=C(O)C2n2cncn2)cc1 (centres undefined)	i	11.1	i	i
CC(C)Oc1ccccc1-c1nc(SCC(=O)O)n[nH]1	i	12	i	i
O=S(=O)(Nc1cccc(-c2ccc(N3CCCCCC3)nn2)c1)c1ccc(C(F)(F)F)cc1	i	11.5	i	i
COc1ccc(N(C(=O)CCl)C(C(=O)NCCc2ccccc2)c2cccs2)cc1Cl (centres undefined)	i	54	i	66
COc1ccc2cc3cc(C(=O)NC(C)C)oc3nc2c1	i	i	i	i
COc1cc2c(cc1OC)C(C(=O)Nc1ccc(F)c(Cl)c1)CC(=O)N2 (centres undefined)	i	i	i	i
Cc1ccccc1N1CCN(C2CCCN(C(=O)c3noc4c3CCCC4)C2)CC1 (centres undefined)	i	i	i	i
O=C1c2ccccc2C(=O)N1CC1c2ccccc2CCN1C(=O)CN1CCOCC1 (centres undefined)	i	11	i	i
CCC(=O)c1cn(CC(=O)Nc2ccc(C)cc2C)c2ccccc12	i	i	i	i
Cc1ccc(/C=N/NC(=O)CSc2nnc(-c3ccc(Cl)cc3)n2-c2ccccc2)o1	i	14	i	i
SMILES	OPRM1-OPRD1 inv	HTR5A ag ctr	HTR5A inv ag	MOR-DOR ag
COc1ccc2[nH]cc(CCNC(=S)NC3CCCC3)c2c1	i	i	i	i
O=C(N/N=C/C1C(c2ccccc2)C1(Cl)Cl)c1cccc(Br)c1 (centres undefined)	i	11.1	i	i
Cc1cc(C(=O)NNC(=O)Cc2ccc(Cl)c(Cl)c2)c(C)o1	i	i	i	i
Cc1ccc(N(C)S(=O)(=O)c2cccc(C(=O)N(C)Cc3cnn(-c4ccccc4)c3)c2)cc1	i	i	i	i
CCOC(=O)c1ccc(N2N=C(C)/C(=C/C=C/c3ccco3)C2=O)cc1	i	i	i	i
Cc1cccc2c1-c1sc(C(=O)NCCCN3CCC(C)CC3)cc1CO2	i	11.0	i	i
COc1ccc2[nH]cc(CCn3ccc(=O)c(C)c3C)c2c1	i	11.3	i	i
Cc1ccc(CNC(=O)C2CCCN(S(=O)(=O)c3ccc(F)cc3)C2)cc1 (centres undefined)	i	i	i	i
Cc1ccc(C(NC(=O)Nc2ccccn2)C(Cl)(Cl)Cl)cc1F (centres undefined)	i	12	i	i
Cc1nc(N2CCCCC2)c2c(C)c(C(=O)Nc3cccc(C(F)(F)F)c3)sc2n1	i	14.2	i	i
